# USP30 inh – inhibitors of human USP30 deubiquitinase; Ubiquitin carboxyl-terminal hydrolase 30 (Homo sapiens), Q70CQ3; purified USP30, Ub-rhodamine cleavage fluorescence; inhibition, % at 25 µM; 47,000 compounds, 5.3% hits; AID 1645860, 2021
# USP8 block – inhibitors of human USP8 deubiquitinase; inhibition, % at 20 µM; AID 1645853, 2021; Ubiquitin carboxyl-terminal hydrolase 8 (Homo sapiens), P40818; purified USP8, Ub-rhodamine cleavage fluorescence, 30 min; 47,000 compounds, 4.2% hits
# USP17 inh – inhibitors of human USP17 deubiquitinase. 47,000 compounds, 6.5% hits. purified USP17, Ub-rhodamine cleavage fluorescence, 3 h. Ubiquitin carboxyl-terminal hydrolase 17-like protein 5 (Homo sapiens), A8MUK1. inhibition, % at 50 µM. AID 1645855, 2021
# USP28 inh – inhibitors of human USP28 deubiquitinase; inhibition, % at 25 µM; purified USP28, Ub-rhodamine cleavage fluorescence, 30 min; 47,000 compounds, 3% hits; AID 1645857, 2021
# An asterisk follows results filed as active; . = not tested or not shown. Hits are enriched below; roughly 13% of the tested compounds scored in any of these assays. No stated cut-off is given here; in the data, active means inhibition above about 30%; inactive means the rest.
SMILES,USP30 inh,USP8 block,USP17 inh,USP28 inh
COc1ccc(C2(CCNCc3ccc(Cl)cc3)CCOC(C)(C)C2)cc1 (stereo unspecified),34.1*,0.0,2.8,9.1
CC1=C(O)C(=O)C=C2C1=CC=C1[C@@]2(C)CC[C@@]2(C)[C@@H]3C[C@](C)(C(=O)O)CC[C@]3(C)CC[C@]12C,-57.7,45.5*,54.1*,64.1*
COc1cccc2c1NC(=O)C21CCN(C(=O)Nc2ccc(F)cc2)CC1,1.1,-13.6,-15.8,-2.4
Cc1nn(C2CCCC2)c2c1C(c1ccc3c(c1)OCO3)SCC(=O)N2 (stereo unspecified),30.3*,-160.4,-12.4,8.7
COc1cccc2c1NC(=O)C21CCN(C(=O)Nc2cccc(C)c2)CC1,2.9,4.8,53.6*,0.0
O=C(Nc1ccccn1)c1c(O)c2ccccc2n(Cc2ccccc2)c1=O,12.0,68.9*,14.4,-1.5
CCC(=O)CCCCC[C@@H]1NC(=O)[C@H]2CCCCN2C(=O)[C@H]([C@@H](C)CC)NC(=O)[C@H](Cc2cn(OC)c3ccccc23)NC1=O,-0.1,-15.0,35.9*,13.4
CC1Cc2c(Cl)cc(C(=O)NC(Cc3ccccc3)C(=O)O)c(O)c2C(=O)O1 (stereo unspecified),-44.2,-7.9,-7.1,2.3
COc1cc(C2SCC(=O)Nc3c2c(-c2ccccc2)nn3-c2ccccc2)cc(OC)c1OC (stereo unspecified),-0.7,-11.2,6.9,77.1*
CC(C)=CC1(C)N2CC3(C)CN1CC(C)(C2)C3=O (stereo unspecified),-11.3,-7.4,-12.9,-10.4
CCC1C2CC3[C@@H]4N(C)c5ccccc5[C@]45CC(C2[C@H]5O)N3[C@@H]1O (stereo partly specified),17.8,3.0,4.3,3.5
COc1cccc(C2SCC(=O)Nc3c2c(C)nn3-c2nc(C)cc(C)n2)c1 (stereo unspecified),-10.6,-5.9,-4.7,-12.7
CN1[C@@H]2Cc3ccccc3[C@H]1C[C@@H](NC(=O)C1CCCCC1)C2,-9.1,-5.7,-0.1,-10.7
O=C1CSC(c2ccc(Cl)cc2)c2c(-c3ccccc3)nn(-c3ccccc3)c2N1 (stereo unspecified),31.9*,7.3,5.1,43.2*
O=C1CSC(c2ccc3c(c2)OCO3)c2c(n(C3CCCC3)[nH]c2=O)N1 (stereo unspecified),22.8,0.0,0.0,2.4
Cc1c(CC(=O)N2CCN(CC(=O)N3CCCCCC3)CC2)c(=O)oc2cc(O)ccc12,-6.2,2.6,2.2,-1.8
CC(C)(O)[C@H]1[C@@H]2OC(=O)[C@H]1[C@@]1(O)[C@@H]3O[C@@H]3[C@@]3(CO3)[C@@]1(C)[C@H]2O,27.8,2.6,12.3,3.7
O=C(c1n[nH]c2c1CCCC2)N1CCC2(CC1)OCCO2,15.0,-2.5,-16.2,10.4
O=C(NCc1cccnc1)c1cccn(Cc2ccc(Cl)cc2)c1=O,31.6*,5.8,6.8,13.7
Cc1nn(Cc2ccccc2)c(C)c1C(=O)NC1CCCc2ccccc21 (stereo unspecified),54.0*,-1.6,0.0,-4.1
COc1cc(NC(=O)CN2C(=O)C(C)N=C(c3ccccc3)c3ccccc32)cc(OC)c1OC (stereo unspecified),-9.1,9.5,-8.5,7.5
O=C(NCc1ccccn1)c1cc2cccnc2n(Cc2ccccc2)c1=O,-177.5,-34.9,-62.1,-49.2
CC(C)CN1C[C@H]2C[C@H](C(=O)NCc3cccnc3)[C@@H](C1)O2,0.7,2.7,1.1,-0.2
Cc1ccc(C2SCC(=O)Nc3c2c(=O)[nH]n3C2CCCCCC2)cc1 (stereo unspecified),29.5,73.4*,18.9,9.2
CCOc1ccc(C2SCC(=O)Nc3c2c(=O)[nH]n3C2CCCC2)cc1 (stereo unspecified),19.2,23.4,11.7,8.0
SMILES,USP30 inh,USP8 block,USP17 inh,USP28 inh
Cc1nn(Cc2ccccc2)c(C)c1C(=O)NCc1ccccc1,27.6,18.8,11.9,14.3
CCN(CC)C(=O)c1ccc(NC(=O)CN2CCc3cc(OC)c(OC)cc3C2)cc1,10.3,40.5*,12.4,11.1
Cn1c(=O)c2c(ncn2CC(=O)Nc2ccc(Cl)cc2C(=O)c2ccccc2F)n(C)c1=O,11.7,3.9,-3.3,-1.4
O=C(c1nc(-c2ccncc2)no1)N1CCC2(CC1)OCCO2,7.5,30.6*,3.6,1.4
Cn1c(=O)[nH]c2nncnc2c1=O,-14.9,34.1*,72.9*,0.9
O=C1CSC(c2cccc([N+](=O)[O-])c2)c2c(n(C3CCCCCC3)[nH]c2=O)N1 (stereo unspecified),27.7,39.7*,.,7.6
CN=C(N)NCCC/C=C/CCC[C@H](C)C[C@H](C)C1OC(=O)C(C)C(O)/C=C/C(C)C(O)CC(O)C(C)C(O)CCC(C)C(O)CC2(O)OC(CC(OC(=O)CC(=O)O)CC(O)CC(O)C(C)C(O)/C=C/C=C/C1C)CC(O)C2O (stereo partly specified),10.6,5.8,31.6*,34.4*
O=C1C2CCN(CC2)C1Cc1ccccc1F (stereo unspecified),6.6,12.2,1.5,2.3
O=C(c1cccnc1)N1CCCC[C@@H]2N[C@H](c3ccccc3)C[C@H]21,-8.3,-63.0,-17.2,-9.0
CN1C(=O)[C@@]23CC4=CC=C[C@H](O)C4N2C(=O)[C@]1(CO)SS3 (stereo partly specified),34.8*,-16.8,-27.0,-12.7

# Assay outcomes as filed in PubChem BioAssay.
